In PMC5540273 (PLoS ONE, 2017):

How the values were obtained:
Conditions in all cases: concentration: 1 μM, replicates: in singlicate; n = 1
PRKD3 = system: PRKD3
PRKG1 = system: PRKG1
PRKG2 = system: PRKG2
PRKR = system: T1, PRKR
T1 construct: gene EIF2AK2

PRKX = system: PRKX
PRP4 = system: PRP4
PYK2 = system: T2, PYK2
T2 construct: gene PTK2B

QSK = system: QSK
RAF1 = system: RAF1
RET = system: RET
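Also: KINOMEscan kinase panel screen.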

SMILES | %Inh (PRKD3) [%] | %Inh (PRKG1) [%] | %Inh (PRKG2) [%] | %Inh (PRKR) [%] | %Inh (PRKX) [%] | %Inh (PRP4) [%] | %Inh (PYK2) [%] | %Inh (QSK) [%] | %Inh (RAF1) [%] | %Inh (RET) [%]
c1ccc(Oc2ccc(Nc3ccnc4cc(-c5ccc(CN6CCCCC6)o5)ccc34)cc2)nc1 [GW567143] | 0 | 6 | 0 | 0 | 7 | 2 | 0 | 27 | 0 | 11
Nc1ncc(-c2ccc3nccc(-c4ccncc4)c3c2)cc1S(=O)(=O)N1CCCCC1 [GSK1693850] | 23 | 7 | 0 | 3 | 27 | 0 | 28 | 1 | 18 | 13
CCn1c(-c2nonc2N)nc2c(-c3ccccc3)ncc(OCCCN)c21.O=C(O)C(F)(F)F.O=C(O)C(F)(F)F [GSK260205] | 100 | 5 | 95.7 | 0 | 28 | 27 | 6 | 27 | 6 | 91.7
CN(c1ccc(NC(=O)Nc2cccc(Cl)c2)cc1)c1ccnc(N)n1.Cl [GW830707] | 0 | 0 | 0 | 0 | 0 | 12 | 0 | 15 | 17 | 50
O=C(Nc1n[nH]c2nc(-c3ccccc3O)ccc12)C1CC1 [SB-711880] | 0 | 0 | 28 | 10 | 1 | 0 | 4 | 33 | 0 | 0
CN(C)CCOc1ccc(-c2cc(-c3ccc(Cl)c(O)c3)c(-c3ccncc3)[nH]2)cc1.Cl.Cl [SB-684387] | 15 | 11 | 80 | 11 | 17 | 15 | 0 | 3 | 88 | 60
CCn1cnc2c(NCc3ccccc3)ncnc21 [SKF-96418] | 0 | 0 | 0 | 8 | 0 | 41 | 0 | 10 | 17 | 0
Cl.Cl.NC(CNC(=O)c1cc(Br)c(-c2ccnc3[nH]ccc23)s1)c1ccccc1 (stereo not drawn) [GSK1322949] | 62 | 98.5 | 98.4 | 6 | 92.5 | 87 | 32 | 22 | 0 | 30
Nc1cccc(-c2ccc3c(N)n[nH]c3c2)c1 [GSK2193613] | 0 | 20 | 19 | 0 | 7 | 19 | 5 | 0 | 0 | 5
COc1ccc(NC(=O)c2ccoc2)cc1-c1ccc(C(=O)NCC2CC2)cc1 [GW810437] | 0 | 0 | 0 | 0 | 0 | 0 | 7 | 12 | 0 | 0
CN(c1ccc2c(c1)nc(NCc1ccccc1)n2C)c1ccnc(Nc2ccc(CS(C)(=O)=O)cc2)n1.Cl [GW811603] | 0 | 3 | 4 | 1 | 0 | 22 | 21 | 0 | 97.5 | 99.9
Cc1ccc(NC(=O)c2ccnc(N3CCCCC3)c2)cc1-c1ccc(C(=O)NCC2CC2)cc1 [GW775610] | 0 | 73 | 0 | 3 | 5 | 0 | 5 | 0 | 85 | 5
Nc1ncc(-c2cn[nH]c2)c2scc(-c3ccc4c(c3)CCN4C(=O)Cc3ccccc3)c12 [GSK2593067] | 11 | 27 | 0 | 0 | 21 | 0 | 9 | 9 | 0 | 34
Cc1cccc(Nc2nc(N[C@H]3CCCC[C@H]3N)ncc2C(N)=O)c1.Cl [GSK986310] | 58 | 20 | 0 | 30 | 25 | 1 | 71 | 18 | 3 | 76
O=C(O)C(F)(F)F.O=c1[nH]ccc2nc(N[C@@H]3CCNC3)nc(Nc3cc(Cl)cc(Cl)c3)c12 [GSK2188764] | 96.5 | 61 | 98.5 | 76 | 95 | 63 | 98.8 | 38 | 0 | 51
Cc1nn2c(=O)cc(N3CCO[C@H](C)C3)nc2n1Cc1cccc(Cl)c1Cl [GSK2373693] | 45 | 4 | 0 | 0 | 9 | 14 | 0 | 0 | 9 | 69
Cl.N#CCc1ccc(Nc2nccc(Nc3ccc(Oc4ccccc4)cc3)n2)cc1 [GW639905] | 53 | 0 | 0 | 0 | 10 | 16 | 8 | 1 | 6 | 38

SMILES | %Inh (PRKD3) [%] | %Inh (PRKG1) [%] | %Inh (PRKG2) [%] | %Inh (PRKR) [%] | %Inh (PRKX) [%] | %Inh (PRP4) [%] | %Inh (PYK2) [%] | %Inh (QSK) [%] | %Inh (RAF1) [%] | %Inh (RET) [%]
CN(C)c1ncnc2nc[nH]c12 [SKF-31736] | 0 | 19 | 0 | 0 | 0 | 0 | 0 | 27 | 0 | 0
Cl.O=C(Nc1ccc(Oc2ccc3[nH]c(NC(=O)c4ccco4)nc3c2)cc1)Nc1cc(C(F)(F)F)ccc1F [GW683134] | 37 | 12 | 0 | 0 | 20 | 27 | 10 | 0 | 94.7 | 99.9
COc1cc(Nc2nccc(N3CCC(NS(=O)(=O)c4ccc(NC(C)=O)cc4)CC3)n2)cc(OC)c1OC [GSK1379825] | 0 | 5 | 0 | 0 | 15 | 18 | 37 | 20 | 60 | 30
COC(=O)Nc1nc2ccc(Oc3ccc(CC(=O)Nc4cc(C(F)(F)F)ccc4F)cc3)cc2[nH]1 [GW680903] | 18 | 0 | 0 | 0 | 2 | 32 | 0 | 0 | 86 | 97.7
CNc1nccc(-c2ccc3c(N)n[nH]c3c2)n1 [GSK2206003] | 35 | 25 | 76 | 8 | 53 | 32 | 12 | 0 | 0 | 80
COc1cccc2c(-c3ccncc3)c(-c3ccc(F)cc3)nn12 [GW468513] | 43 | 0 | 0 | 0 | 10 | 25 | 12 | 0 | 33 | 22
Cc1ccc(NC(=O)c2ccc(Cl)c(Cl)c2)cc1-c1ccc(C(=O)Nc2ccncc2)cc1 [GSK1398460] | 23 | 13 | 0 | 7 | 17 | 0 | 13 | 0 | 78 | 38
Cn1cc(-c2ccc3c(c2)CCN3C(=O)Cc2cc(F)cc(F)c2F)c2c(N)ncnc21 [GSK2634140] | 0 | 0 | 0 | 2 | 16 | 21 | 12 | 0 | 18 | 5
COC(=O)Nc1nc2cc(Oc3ccc(NC(=O)Nc4cccc(SC)c4)cc3)ccc2[nH]1.Cl [GW697999] | 18 | 1 | 17 | 0 | 24 | 28 | 0 | 0 | 92.6 | 99.8
CN(C)CCNS(=O)(=O)c1ccc(-c2ccnc3[nH]ccc23)cc1 [GSK977620] | 11 | 95.4 | 97.4 | 0 | 68 | 0 | 20 | 8 | 1 | 2
Cc1cc(-c2c(-c3ccc(F)cc3)ncn2CCCN2CCOCC2)nc(N)n1 [SB-222517] | 0 | 0 | 0 | 16 | 0 | 0 | 10 | 23 | 0 | 13
O=C(Nc1n[nH]c2nc(-c3cccc(O)c3)ccc12)C1CC1 [SB-711805] | 0 | 21 | 35 | 100 | 0 | 0 | 11 | 18 | 6 | 0
COc1cccc(C2=C(Nc3cccc(O)c3)C(=O)NC2=O)c1 [SB-390771] | 7 | 9 | 81 | 15 | 20 | 41 | 43 | 0 | 20 | 1
Cc1ccc(C)c(NC(=O)Nc2ccc(C)c(-c3ccc(C(=O)Nc4ccncc4)cc3)c2)c1 [GSK1398473] | 38 | 31 | 0 | 14 | 20 | 0 | 0 | 8 | 89 | 23
COc1cc(Nc2ccnc3cc(-c4ccncc4)ccc23)cc(OC)c1OC.Cl [GW494610] | 6 | 8 | 69 | 0 | 0 | 27 | 16 | 84 | 23 | 24
Cc1ccc(O)cc1Nc1ccnc2cc(-c3ccc(CN4CCCCC4)o3)ccc12 [GW557777] | 95.1 | 0 | 0 | 1 | 0 | 0 | 5 | 41 | 7 | 100
